The text below walks through data of PubChem BioAssay AID488890 (Southern Research Specialized Biocontainment Screening …, 2010).

Molecules are shown by their SMILES. Screen size: about 320,000 compounds; about 1,300 (0.41%) were called active. Not shown: some 3% with an inconclusive outcome. No rule for the calls is given here. These entries were drawn from the full list. Potency and affinity values are given separately.

The experiment is described as follows: growth inhibition of non-replicating M. tuberculosis (AID 488890).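 Also: plate controls were DMSO cells for no effect and high antibiotic wells for full effect.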 The settings on record: Mycobacterium tuberculosis non-replicating, at 25 µM, stronger effect = higher value.
For `CN(C)CCN1C(=O)C2C(C(=O)Nc3cc(Cl)cc(Cl)c3)C3C=CC2(O3)C1C(=O)NC1CCCCC1` (stereo not drawn), the inhibition turned out to be 5.38%.

Regarding `COc1ccc(OCCCC(=O)OCC(=O)Nc2nnc(-c3ccccc3)o2)cc1`, the inhibition was 24.6%. Consider `CC(C)c1ccc(OCC(=O)NCCO)cc1`, for which the inhibition is -10.9%. With `Clc1ccccc1N1CCN(Cc2ccc(Br)o2)CC1`, the inhibition came out at 19.6%. In the case of `Cc1ccccc1N1CCN(Cc2cc3c(cc2[N+](=O)[O-])OCO3)CC1`, the inhibition was found to be 45.5%. The result for `Cc1ccccc1N1CCN(Cc2ccc(Br)o2)CC1` reads 35.5%; that for `Cc1ccc(CN2CCN(c3ccccc3Cl)CC2)o1`, -0.79%.

`Cc1cccc(N2CCN(Cc3ccc(Br)o3)CC2)c1C`: the inhibition turned out to be 51.8%. The result for `Cc1cccc(N2CCN(Cc3ccoc3)CC2)c1C` reads 11.8%; that for `CCOc1ccc(N=C2SCC(=O)N2CC)cc1`, 25.3%; that for `O=C(Nc1cccc([N+](=O)[O-])c1)NC1CCS(=O)(=O)C1` (stereo not drawn), -1.42%. The result for `CSc1ccccc1NC(=O)CN(C)CC(=O)Nc1c(F)cccc1F` reads 6.62%; that for `O=C1c2cccc3cccc(c23)C(=O)N1CCCc1n[nH]c(=S)n1-c1ccccc1`, -14.7%; that for `C=CCN(C)NC(=O)Nc1ccccc1`, 6.98%. As to `Cc1c(NC(=O)CCCCCN2C(=O)c3ccccc3C2=O)c(=O)n(-c2ccccc2)n1C`, the inhibition is -3.66%. `COc1cc(C(=O)N2CCC(NC(=O)C(Cc3ccccc3C)NC(C)=O)CC2)cc(OC)c1OC` (stereo not drawn): the inhibition turned out to be 3.5%. In the case of `Cc1nc([N+](=O)[O-])cn1CC(=O)c1ccc(Cl)cc1`, the inhibition was -12.5%. Take `Cc1c(Br)c([N+](=O)[O-])nn1CC(=O)c1ccccc1`: the inhibition was -6.01%.

On to `COC(=O)Cn1c(C)nc([N+](=O)[O-])c1Br`, for which the inhibition is -5.82%. `Cc1nc([N+](=O)[O-])c(Br)n1CC(=O)c1cccc([N+](=O)[O-])c1`: the inhibition was 68.4%. For the molecule `COc1ccc(OC)c(C(c2nnnn2CC2CCCO2)N2CCN(C)CC2)c1` (stereo not drawn), the inhibition stood at 9.88%. As to `COc1ccc(F)cc1S(=O)(=O)Nc1ccncc1`, the inhibition was found to be 10.8%. Regarding `N/C(COc1ncn(-c2ccccc2)n1)=N\S(=O)(=O)c1ccccc1`, the inhibition stood at 20.4%.

Consider `CCOC(=O)C1CCCN(Cc2nc(N)nc(Nc3ccccc3)n2)C1` (stereo not drawn), for which the inhibition was 42%. With `O=C(NC1CCCC1)c1nc2c(nnn2Cc2ccccc2Cl)c(=O)[nH]1`, the inhibition came out at 79.4%. For the molecule `O=C(NC1CC1)c1nc2c(nnn2Cc2ccccc2Cl)c(=O)[nH]1`, the inhibition was found to be 17.4%. Regarding `Cn1c(CCc2ccccc2)nnc1SCC(=O)N1CCCC1`, the inhibition is -11.6%.

As to `N#CC(C#N)=c1ccc2c(c1)N1C(c3ccccc3)=CC(c3ccccc3)C3CCCCC31N=2` (stereo not drawn), the inhibition is -0.07%. Take `O=C1NC2(CCCCC2)N=C1c1ccccc1`: the inhibition was -21.1%.

On to `CCOc1ccc(OCC(O)CNC2CCN(Cc3ccccc3)CC2)cc1` (stereo not drawn), for which the inhibition was found to be 35%. With `CC(C)(c1ccccc1)c1ccc(OCC(O)CN2CCCC2)cc1` (stereo not drawn), the inhibition was determined as 50%. For `CC(C)(C)c1ccc(-n2ncc3c2CCCC3NC(=O)CN2CCOC2=O)cc1` (stereo not drawn), the inhibition stood at 10.9%. On to `COC(=O)Nc1ccc(S(=O)(=O)N2c3ccccc3CCC2C)cc1` (stereo not drawn), for which the inhibition was 47.6%. Turning to `Cc1ccc(S(=O)(=O)N2CCC(C(=O)OC(C)C(=O)N(C)c3ccccc3)CC2)cc1C` (stereo not drawn), the inhibition stood at 36%. With `CCCCOc1ccc(Cn2c(=O)oc3ccccc32)cc1`, the inhibition is 59%. Take `CC(C)Oc1ccc(Cn2c(=O)oc3ccccc32)cc1`: the inhibition turned out to be 72%. Regarding `CCSc1ncc(C)cc1[N+](=O)[O-]`, the inhibition is -10.3%. As to `O=C(c1cccs1)N1CCN(Cc2ccccn2)CC1`, the inhibition is -6.8%. Regarding `Cc1cccc(Cn2c(Cc3ccccc3)nc3ccccc32)c1`, the inhibition was 46.2%.

Consider `COCCOc1cc(N)c(Cl)cc1Cl`, for which the inhibition was determined as 10.4%. For `CCOC(=O)COc1cc(N2C(=O)CSCC2=O)c(Cl)cc1Cl`, the inhibition was -8.36%. For the molecule `CN(C)/C=N/c1ncc(-c2ncc(C(F)(F)F)cc2Cl)cn1`, the inhibition was -8.2%. As to `CCn1nccc1C(=O)Nc1cccc(C)c1C`, the inhibition came out at 5.9%. The result for `COc1ccc(CC(C)CC(=O)Nc2ccc(OC)cc2)cc1` (stereo not drawn) reads 49.1%; that for `O=C1N=c2ccccc2=C1c1c(O)[nH]c2c(C(F)(F)F)cccc12`, 27.4%; that for `C=CCn1c(O)c(C2=c3ccccc3=NC2=O)sc1=Nc1ccc(O)cc1`, 30.7%. For `C=CCn1c(O)c(N=O)c2ccccc21`, the inhibition was -1.03%.

Take `Cc1ccc2c(c1)c(C1=NC(=S)NC1=O)c(O)n2C`: the inhibition is -2.45%. On to `CCn1c(O)c(C2=c3ccccc3=NC2=O)c2cc(Br)ccc21`, for which the inhibition worked out at 73.8%. As to `O=C1N=c2ccccc2=C1c1[nH]c(=S)[nH]c1O`, the inhibition was determined as 9.01%. Turning to `CC(C(=O)N1CCN=C1c1ccccc1)N1C(=O)c2ccccc2C1=O` (stereo not drawn), the inhibition was -7.08%. As for `O=C(CN1C(=O)NC2(CCCCC2)C1=O)Nc1ccc(Cl)cc1`, the inhibition was -0.81%. In the case of `C/C(=N/NC(=O)CCC(=O)Nc1ccc(Br)cc1)c1ccc(Br)cc1`, the inhibition is -21.4%. Take `O=C(NCc1ccccc1)c1ccco1`: the inhibition is 64.3%. In the case of `O=C(NNC(=O)c1ccco1)c1ccccc1`, the inhibition is -6.91%. For `Cc1ccc(/C=C2\SC(=S)N(CCC(=O)NCCCN3CCOCC3)C2=O)cc1`, the inhibition came out at 8.18%. With `CCOc1ccc(C(=O)c2cc([N+](=O)[O-])ccc2Cl)cc1`, the inhibition worked out at 6.56%. For `O=C(c1ccc(S(=O)(=O)Nc2ccccc2)cc1)N1CCC1`, the inhibition was -11.7%. For the molecule `CCCNC1=C(C)C(=O)C2=C(C1=O)C(COC(N)=O)[C@]1(OC)C3NC3CN21` (stereo partly drawn), the inhibition was 55.1%.

As to `COc1cccc2cc(C(=O)NCc3ccc(Cl)cc3)c(=O)oc12`, the inhibition came to 57.8%. Regarding `COc1ccc(CCNC(=O)c2cc3cccc(OC)c3oc2=O)cc1OC`, the inhibition was determined as 0.35%.

Turning to `CCN(CC)c1ccc2cc(C(N)=O)c(=N)oc2c1`, the inhibition amounted to 31.1%. For `CCN(CC)c1ccc2cc(C(C)=O)c(=O)oc2c1`, the inhibition was 3.33%. As to `Cn1c(=O)c(=O)n(C)c2cc(S(=O)(=O)N3CCN(Cc4ccccc4)CC3)ccc21`, the inhibition was determined as 5.19%.

On to `Nc1nc(-c2ccc3ccccc3c2)c(C2(O)C(=O)Nc3c(Br)cc(F)cc32)s1` (stereo not drawn), for which the inhibition was 0.16%.

Consider `COc1ccc(Cl)cc1NC(=O)CSc1nc(=O)n(CCN(C)C)c2c1CCCC2`, for which the inhibition came out at 16.1%. As to `Clc1ccccc1N/N=C/c1ccc2c(c1)OCO2`, the inhibition was 28.4%. Regarding `CN(CC(=O)NCCc1ccc(F)cc1)Cc1ccccc1`, the inhibition was determined as 20.9%.

For the molecule `CC(CCc1ccccc1)NC(=O)CN(C)Cc1ccc(F)cc1` (stereo not drawn), the inhibition worked out at 18%. The result for `CC(=O)N(C1=C(N)C(=O)c2ccccc2C1=O)c1ccccc1` reads 4.83%; that for `CCC(=O)N(C1=C(NC(C)C)C(=O)c2ccccc2C1=O)C(C)C`, 8.66%. As to `COC(=O)/C(=C/c1c[nH]c2ccccc12)[N+](=O)[O-]`, the inhibition stood at 9.02%. `COc1ccc2cc(Br)ccc2c1CC(=O)NCC1CCCO1` (stereo not drawn): the inhibition was 14.2%. On to `O=S(=O)(c1ccc2c(c1)OCCO2)N1CCN(S(=O)(=O)c2ccco2)CC1`, for which the inhibition was determined as 16.7%. The result for `c1ccc(-c2ccc(SCc3cccnc3)nn2)nc1` reads 63.6%; that for `c1ccc(CSc2ccc(-c3ccccn3)nn2)nc1`, 36.2%; that for `CCOC(=O)/C=C/C(=O)OCC(=O)Nc1ccc(Cl)cn1`, 0.76%. For the molecule `CS(=O)(=O)c1cnc(-c2ccccc2)nc1Oc1ccc(Cl)cc1`, the inhibition was -7.01%.

`O=P(O)(CCc1ccncc1)CN1CCCCC1`: the inhibition was -7.55%.

On to `COc1cccc2c(N/N=C/c3ccccc3)cc(C)nc12`, for which the inhibition was 3.67%. As for `COc1ccc(Nc2cc(C)nc3ccc(OC)cc23)cc1`, the inhibition was found to be 41.2%.

Take `Cc1cc(N/N=C/c2ccc(N(C)C)cc2)c2ccccc2n1`: the inhibition was -1.58%. The result for `COc1ccc2nc(C)cc(NCc3ccc(F)cc3)c2c1` reads 38.9%; that for `COc1ccc(Nc2cc(C)nc3ccccc23)cc1`, 36.9%. The result for `COc1ccccc1/C=N/Nc1cc(C)nc2ccc(C)cc12` reads -9.66%; that for `COc1ccc(C(=O)COC(=O)C(CCSC)NC(=O)COc2ccccc2)c(OC)c1` (stereo not drawn), 30.9%; that for `COc1ccccc1OCC(=O)NCc1n[nH]c(=O)c2ccccc12`, -15.2%. Regarding `O=C(COc1cccc2c1CCN(Cc1ccccc1)C2=O)N1CCCCC1`, the inhibition amounted to 10.8%. For the molecule `CCCC(=O)C1=C(O)C(C(=O)OC)C(C)(C)CC1=NCCc1ccc(OC)c(OC)c1` (stereo not drawn), the inhibition was determined as 19%. On to `CCOc1ccc(-c2csc(NC(=O)CSCC(=O)O)n2)c2ccccc12`, for which the inhibition worked out at 11.9%. In the case of `Cc1cccc(N/C(N)=N/c2nc(CSc3ccc(Cl)cc3)cc(=O)[nH]2)c1`, the inhibition was -0.84%. Consider `CN(Cc1ccc(F)cc1)C(=O)C(Cc1ccccc1)NC(=O)c1ccccc1` (stereo not drawn), for which the inhibition is -6.89%. Consider `COc1ccc(Cc2nnc(NC(=O)c3ccc(C)cc3)s2)cc1OC`, for which the inhibition was -7.61%. The result for `CC(C)c1ccc(C2/C(=C(/O)c3ccccc3)C(=O)C(=O)N2CCCN2CCOCC2)cc1` (stereo not drawn) reads 3.66%; that for `Cc1ccc(S(=O)(=O)NC(CC(C)C)C(=O)Nc2ccncc2)cc1` (stereo not drawn), 0.09%; that for `COc1ccc(OCC(=O)c2c(O)c3ccccc3oc2=O)cc1`, 23.3%.

For `CCOc1ccc(OCC(=O)c2c(O)c3ccccc3oc2=O)cc1`, the inhibition stood at 29.5%. On to `CC(=N)c1c(O)c2ccccc2oc1=O`, for which the inhibition was -3.72%. Consider `O=C(c1c(O)c2ccccc2oc1=O)C1CCC1`, for which the inhibition came out at 39%. Take `Cc1ccccc1-c1nnc(SCC(=O)NC2CCCC2)n1C`: the inhibition was 0.83%. `C[C@H]1CN([C@@H](C)CO)C(=O)c2cc(NC(=O)C3CCCCC3)ccc2O[C@H]1CN(C)CC1CCCCC1`: the inhibition is 5.45%. As for `CCc1ccc(CNC(=O)c2ccc(OC)c(OC3CCN(C(C)C)CC3)c2)nc1`, the inhibition was 2.53%. The result for `Cc1cccc(NC(=O)CCc2nnc3ccc(NCc4ccco4)nn23)n1` reads -10.9%; that for `COc1ccc(-c2cnn3c4c(c(C)nc23)CCN4C(C)C)cc1OC`, 6.73%. Take `CCOC(=O)Nc1ccc2c(c1)N(C(=O)CCN1CCOCC1)c1ccccc1S2`: the inhibition was 20.2%. For `CCOC(=O)Nc1ccc2c(c1)N(C(=O)CN)c1ccccc1CC2`, the inhibition came to 22.7%. The result for `CCOC(=O)Nc1ccc2c(c1)N(C(=O)CCN(C)C)c1ccccc1CC2` reads -1.89%; that for `CCOC(=O)Nc1ccc2c(c1)Sc1ccccc1N2C(=O)CCN1CCOCC1`, 39.8%; that for `O=C(CN1CCCCCC1)Nc1cc(C(F)(F)F)ccc1Cl`, 1.63%. The result for `COc1ccc(CNC(=O)C(NC(C)=O)C(C)C)cc1OC` (stereo not drawn) reads -1.56%; that for `COc1ccc([N+](=O)[O-])cc1N(CC(O)CN1C(=O)NC(C)(C)C1=O)S(=O)(=O)c1ccccc1` (stereo not drawn), -14.2%; that for `Cc1nnc(NC(=O)C2=COCCO2)s1`, -3.76%.

For the molecule `Cc1ccc(C(=O)NC2CCCC2)s1`, the inhibition stood at 56.2%. Regarding `O=C(NC1CCCC1)c1ccc(Cl)s1`, the inhibition was 75.8%. Regarding `Cc1c(Cl)cccc1NC(=O)c1ccc(OCC(=O)NCc2ccccc2)cc1`, the inhibition is -7.76%. Consider `CCOc1ccc(C(=O)NC2CCCCCCC2)cc1`, for which the inhibition came out at 77.1%. The result for `CCOC(=O)Nc1cccc(Cl)c1C` reads 20.8%; that for `CCC(=O)c1ccc(OCC(=O)OCC(=O)NC2CCCCCC2)cc1`, 20.5%.
